Potency data for 45 molecules are collected here from PubChem BioAssay AID651635 (National Center for Advancing Translational Sciences (NCATS), 2012).

The campaign covered roughly 400,000 compounds. About 1,900 (0.47%) were called active. A call without a number means that no potency is given here. Inconclusive results (about 14%) are left out. Calls follow the shape of the dose curve; as a rule, active = well fitted cell-killing curve with a large enough effect; inconclusive = small, poorly fitted or top-dose-only effect, or effect the other way; inactive = no such curve, though single readings can be large or run the other way. Many of the other results were omitted from the sample, so actives are more common in it than they were.
Potency is read from the fitted curve at half-maximal effect.

A short description of the assay: Viability Counterscreen for Primary qHTS for Inhibitors of ATXN expression. Also: nearly all actives have a fitted effect of over 40% in size. Particulars: S2 cells (HEK-293 line with an ATXN2-luciferase reporter) viability, CellTiter-Fluor protease fluorescence, 24 h; series mostly up to 56.7 µM. An excerpt: Spinocerebellar ataxia type 2 (SCA2) is a multisystem neurodegenerative disease caused by a dominantly-acting mutation leading to expansion of a polyQ domain in the ataxin-2 protein (ATXN2). SCA2 patients develop progressive ataxia and later lose function in other neuronal systems. Prominent parkinsonian signs develop in some patients. Similar to many neurodegenerative disorders, no symptomatic or disease-modifying treatments are known.
The primary objective of the proposed research is to identify compounds inhibiting ATXN2 expression and to test them for efficacy in SCA2 mouse models. To this end, we have developed a cell-based assay paired with an in vivo mouse model using identical luciferase expression constructs. This approach takes advantage of an ATXN2-luciferase transgene, with the luciferase gene flanked by the upstream and downstream portions of the ATXN2 gene. This primary assay was tested against the NIH Molecular Libraries Small Molecule Repository (MLSMR).
NIH Chemical Genomics Center [NCGC]
NIH Molecular Libraries Probe Centers Network [MLPCN]
Assay Submitter (PI): Daniel Scoles, University of Utah
PROTOCOL TABLE (as described by Inglese J, Shamu CE and Guy RK. 2007)
SEQUENCE No. (e.g., 1, 2, 3, etc.); […] (e.g., Cells, Incubation, Reagent, etc.); VALUE; DESCRIPTION.
1; Cells; 4 uL; white, solid bottom, 1536-well Greiner assay plate.
2; Incubation; 2 hr; 37 degree C in 5% humidified CO2.
3; Compounds; 23 nL; Kalypsis pintool (Wako USA) equipped with a 1536-well pin head.
4; Incubation; 24 hr; 37 degree C in 5% humidified CO2.
5; Reagent; 1 uL; Gly-Phe-7-Amino-4-trifluoromethylcoumarin.
6; Incubation; 30 min; 37 degree C in 5% humidified CO2.
7; Detection; Fluorescence; ViewLux plate reader (PerkinElmer).
8; Reagent; 3 uL; SteadyGlo luciferase solution (Promega).
9; Incubation; 5 min; room temperature.
10; Detection; Luminescence; ViewLux plate reader (PerkinElmer).
NOTES (numbers refer to Sequence numbers above)
1. S2 cells expressing ATXN2-luciferase reporter were suspended in phenol-red free DMEM and dispensed in assay plates using a Multidrop Combi dispenser (Thermo Fisher Scientific).
2. Assay plates were incubated. Evaporation was prevented by covering assay plates with metal lids containing holes to allow gas diffusion.
3. […] Vehicle-only plates, with DMSO being pin-transferred to columns 5-48, were inserted uniformly at the beginning and the end of each library to monitor and record any shifts in assay performance.
5. 125 uM Gly-Phe-7-Amino-4-trifluoromethylcoumarin (MP Biomedicals) working concentration was used at a final concentration of 25 uM.
7. To assess cell viability; the assay plates were read using the ViewLux high-throughput CCD imager (PerkinElmer), wherein single end-point fluorescence measurement was acquired (excitation 405/10; emission 540/25 nm).
8. Detection reagent SteadyGlo Luciferase (Promega) was added to the assay plate.
10. Luminescence is then measured on the ViewLux imager equipped with a clear emission filter using a 2 sec exposure. All screening operations were performed on a fully integrated robotic system (Kalypsys) containing one RX-130 and two RX-90 anthropomorphic robotic arms (Staubli).
Inglese J, Shamu CE and Guy RK, Reporting data from high throughput screening of small molecule libraries, Nature Chemical Biology, 2007, 3(8): 438-441. doi.org/10.1038/nchembio0807-438.
For `Cc1cc2ncn(CCCCOc3ccccc3)c2cc1C`, the Potency result is “inactive”. Consider `COc1ccc(OCCCn2c(C)nc3cc(C)c(C)cc32)cc1`, for which the Potency was 28.2 µM (active). Turning to `CCC(C(=O)OCCN(CC)CC)c1ccccc1` (stereo not given), the Potency result is “inactive”.

Turning to `CC[C@H](C)CCCCC(=O)N[C@@H](CCN)C(=O)N[C@H](C(=O)N[C@@H](CCN)C(=O)N[C@H]1CCNC(=O)[C@@H]([C@H](C)O)NC(=O)[C@H](CCN)NC(=O)[C@H](CCN)NC(=O)[C@H](CC(C)C)NC(=O)[C@@H](CC(C)C)NC(=O)[C@H](CCN)NC1=O)[C@@H](C)O`, the Potency entry is “inactive”. Consider `CNC[C@H](CC1CCCCC1)NC[C@H](NCCC1CCCC1)[C@H](C)O`, for which the Potency is 17.8 µM (active). Regarding `CCC1CN(CCNC(=O)c2cccnc2C)Cc2cc(OC)ccc2O1` (stereo not given), the Potency result was “inactive”. For the molecule `COCCCNC(=S)N(Cc1ccccc1)Cc1ccc(F)cc1`, the Potency entry is “inactive”. In the case of `CNc1cncc(-c2ccc(NS(C)(=O)=O)cc2)n1` it was “inactive”; in that of `CO[C@H]1[C@@H](O)[C@H](N)[C@@H](O[C@H]2O[C@H]([C@H](C)N)CC[C@H]2N)[C@H](O)[C@@H]1N(C)C(=O)CN`, “inactive”. Turning to `COc1cc(OC)cc(C(=O)Nc2ccc3nc(Nc4cccc(C(F)(F)F)c4)cc(C)c3c2)c1`, the Potency result was “inactive”. For `Nc1cccc(OCCCCCOc2cccc(N)c2)c1`, the Potency result is “inactive”. In the case of `Cc1cc(NC(=O)C2CCC(CNS(=O)(=O)c3ccc(Br)s3)CC2)ccc1Br` (stereo not given), the Potency was 35.5 µM (active).

Take `COc1ccccc1-c1ccnc(-n2ncc(C(=O)NCCCN3CCOCC3)c2C)n1`: the Potency entry was “inactive”.

With `CO/N=C(/C(=O)N[C@@H]1C(=O)N2C(C(=O)O)=C(Cn3nnc(C)n3)CS[C@H]12)c1csc(N)n1`, the Potency result was “inactive”.

For the molecule `CCCCNC(=O)C1CCC(CNS(=O)(=O)c2ccc(NC(C)=O)cc2)CC1` (stereo not given), the Potency entry is “inactive”. In the case of `COC(=O)c1ccccc1C(=O)NCc1nc(N2CCCC2)c2cccc(C)c2n1` it was “inactive”; in that of `NC(=O)CSc1oc(-c2cccs2)nc1S(=O)(=O)c1ccccc1`, “inactive”.

As for `CCCCS(=O)(=O)c1oc(-c2cccs2)nc1S(=O)(=O)c1ccccc1`, the Potency is 3.16 µM (active). The value for `CCN1CCN(C(=O)N[C@@H](C(=O)N[C@@H]2C(=O)N3[C@@H]2SC(C)(C)[C@H]3C(=O)O)c2ccccc2)C(=O)C1=O` was “inactive”. For `Cc1ccc(F)cc1S(=O)(=O)N1CCC(c2nc3ccccc3s2)CC1`, the Potency entry was “inactive”. The value for `CC1Cc2[nH][nH]c(=O)c2C(C2CCCC2)O1` (stereo not given) was “inactive”; that for `CN(C)C(=O)[C@@H]1C[C@@H](Sc2nc3ccccc3[nH]2)CN1Cc1ccc(Cl)cc1` was “inactive”; that for `C=CC[C@@H](CC(=O)N[C@@H](CO)Cc1ccccc1)C(=O)NCCOC(=O)[C@@H](CC=C)CC(=O)OC(C)(C)C` was “inactive”. For the molecule `Cc1ccc(S(=O)(=O)c2nc(-c3cccs3)oc2NCc2cccnc2)cc1`, the Potency result is “inactive”. `CC(=O)N1Cc2cc(C(=O)NCc3cccc(F)c3)nc(-c3cccc(C4=CCCC4)c3)c2[C@H]1CCO`: the Potency entry was “inactive”. The value for `O=C(/C=C/Sc1ncn[nH]1)c1ccc(Cl)cc1` was 25.1 µM (active); that for `CN[C@H]1C[C@H]2c3cc(Oc4ccccc4C)ccc3CCN2C(=O)[C@H]1[C@H](C)O` was “inactive”; that for `COc1cc(=O)n2c(c1C(=O)NC(C)c1ccco1)CCN(C(=O)c1cn3ccc(C)cc3n1)CC2` (stereo not given) was “inactive”.

In the case of `CC1(C(=O)NS(=O)(=O)c2ccc3ccccc3c2)CCN1C(=O)C1(c2ccc(Cl)cc2)CCC1` (stereo not given), the Potency result was “inactive”.

For the molecule `Cc1ccc(C)c(C(O)c2ncc(-c3cccc4ccccc34)[nH]2)c1` (stereo not given), the Potency entry was “inactive”. In the case of `CCCOc1ccc(F)cc1-c1cc(C(=O)Nc2ccc(F)c(Cl)c2)[nH]n1`, the Potency entry is “inactive”. As to `C=CCC[C@H](CCCCC)OC(=O)/C=C/[C@H](O)[C@@H](O)C[C@@H](O)CC=C`, the Potency result was “inactive”. On to `Oc1ccc2ccccc2c1N=Nc1nccs1`, for which the Potency was 15.8 µM (active). On to `COc1ccc2c(c1OC)C(=O)OC2Nc1nc(-c2ccccc2)cs1` (stereo not given), for which the Potency was 20 µM (active). For the molecule `CC(=O)Nc1ccc(C=CC(=O)c2ccc([N+](=O)[O-])cc2)cc1`, the Potency entry was “inactive”. The value for `COc1ccccc1C(=O)N[C@@H]1c2ccccc2C2(CCN(C(=O)c3csnn3)CC2)[C@H]1OC` was “inactive”. For the molecule `Oc1ccc(Br)cc1/C=N/Nc1ccccn1`, the Potency is 0.251 µM (active). Turning to `CC(C)n1cnc2c(NCc3ccccc3)cc(OCC3CCN(C)CC3)cc21`, the Potency is 31.6 µM (active). Take `COc1ccc(F)c(CN2CCC3(CCC(CNC(=O)c4ccn(C)n4)O3)CC2)c1` (stereo not given): the Potency entry was “inactive”.

Turning to `Cc1cc(Nc2cccc(C(F)(F)F)c2)nc2ccc(NC(=O)c3ccc(=O)[nH]c3)cc12`, the Potency result is “inactive”. As for `O=C1NC[C@H](Cc2ccc(O)cc2)N(C[C@@H]2CCCN2C[C@H](Cc2ccccc2)N2C[C@H](Cc3ccccc3)N(CC3CCCCC3)C(=O)C2=O)C1=O`, the Potency result was “inactive”. In the case of `CN(C)CCN1CCN(c2cc(-c3cccc(Cl)c3)nc3ccnn23)CC1` it was “inactive”. In the case of `Cc1cnc(C)c(-c2cc(F)c3c(c2)CC(CNC(=O)c2cccc(Cn4cccn4)c2)O3)n1` (stereo not given) it was “inactive”; in that of `COC(=O)Cc1ccc(OCC(=O)Nc2ccc(OC(F)(F)F)cc2)cc1`, “inactive”. As for `COc1ccc(COC[C@H](CC(C)C)N2CCN(C(=O)c3cccc(C(F)(F)F)c3)CCC2=O)cc1`, the Potency entry was “inactive”.
